Laboratory results published in PubChem BioAssay (EPA / NIEHS).
Values joined by “and” are separate entries in the source; they are usually repeats but may differ in a detail not shown here. Equal values may be shown once. Records with an inconclusive call do not appear. A structure can be active in one record and inactive in another. Active and inactive are the calls of the source. How the source made its calls, unless noted: active means hit-call score of the fitted dose curve at least 0.9, where 1 is the maximum; inconclusive means response in the unintended direction; inactive means score below 0.9.

Assays:
[1] = target: Nuclear receptor subfamily 1 group I member 2 (Mus musculus) (UniProt O54915); test: ATG_mPXR_XSP2: Attagene TRANS-FACTORIAL Multi-Species (XSP1) HepG2 Assay for mouse Pregnane X Receptor (PXR) (AID 2283831)
Outline: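 Reporter transcripts measured after 24 h dosing by RT-PCR with 6-FAM labelling, HpaI digestion and capillary electrophoresis. Transiently transfected HepG2 with NR-Gal4 chimeras; increase over DMSO baseline scored.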

[2] = target: zebrafish Thyroid Hormone Receptor alpha (TRa), thraa (gene 30670) (UniProt Q98867); test: ATG_zfTRa_XSP2: Attagene TRANS-FACTORIAL Multi-Species (XSP1) HepG2 Assay for zebrafish Thyroid Hormone Receptor alpha (TRa) (AID 2283832);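 further: actives raise zebrafish TRa-Gal4 reporter transcript above DMSO baseline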
Outline: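 HepG2, transient MRTU transfection, exogenous NR-Gal4 chimeras; 24 h dosing; mRNA readout via RT-PCR/CE fluorescence; positive direction vs DMSO.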

[3] = tested on: zebrafish Peroxisome Proliferator-activated Receptor gamma (PPARg), gene 557037; test: ATG_zfPPARg_XSP2: Attagene TRANS-FACTORIAL Multi-Species (XSP2) HepG2 Assay for zebrafish Peroxisome Proliferator-activated Receptor gamma (PPARg) (AID 2283833);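 further: reporter mRNA from a zebrafish PPARg GAL4 chimera measured by RT-PCR and capillary electrophoresis; actives increase reporter signal over DMSO so AC50 reflects activation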
Outline: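 After 24 h chemical exposure, RNA from transiently transfected HepG2 (chimeric NR-Gal4 TRANS reporters) was reverse-transcribed, PCR-amplified, 6-FAM-labelled, HpaI-cut and sized by capillary electrophoresis. Induction was scored in the positive direction relative to DMSO.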

[4] = tested on: turtle Thyroid Hormone Receptor, alpha (TRa), gene 101949057; test: ATG_trTRa_XSP2: Attagene TRANS-FACTORIAL Multi-Species (XSP1) HepG2 Assay for turtle Thyroid Hormone Receptor, alpha (TRa) (AID 2283834);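 further: hits raise reporter mRNA over the DMSO baseline so AC50 marks activators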
Outline: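 Turtle TRa-Gal4 chimera activity in transfected human HepG2 cells: reporter transcripts quantified by RT-PCR, 6-FAM labelling and capillary electrophoresis 24 h post-dosing; positive direction versus DMSO, medium containing 3 nM 6-alpha-fluorotestosterone and 1.5 nM norgestrel.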

[5] = target: zebrafish Thyroid Hormone Receptor beta (TRb), thrb (gene 30607) (UniProt Q9PVE4); test: ATG_zfTRb_XSP2: Attagene TRANS-FACTORIAL Multi-Species (XSP1) HepG2 Assay for zebrafish Thyroid Hormone Receptor beta (TRb) (AID 2283836)
Outline: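 Transfect HepG2 with multiple reporter transcription units, dose chemical, incubate 24 h. Isolate RNA, reverse-transcribe, amplify and fluorescently label reporter sequences, digest with HpaI, then resolve by capillary electrophoresis. Positive direction fitted against DMSO.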

[6] = ATG_XTT_Cytotoxicity_XSP2: Cytotoxicity Assessment in the Attagene TRANS-FACTORIAL Multi-Species (XSP2) HepG2 Assay (AID 2283837)
Outline: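 XTT-based cell number read-out in human HepG2 liver cells carrying transfected reporter units, measured 24 h after chemical dosing. Activity is signal loss versus DMSO baseline.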

[7] = target: human Thyroid hormone Receptor alpha (TRa), THRA (gene 7067) (UniProt P10827); test: ATG_hTRa_XSP2: Attagene TRANS-FACTORIAL Multi-Species (XSP2) HepG2 Assay for human Thyroid hormone Receptor alpha (TRa) (AID 2283838)
Outline: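 Reporter transcripts were read by RT-PCR with fluorescent primer extension, HpaI digestion and capillary electrophoresis. These came from HepG2 cells carrying multiplexed TRa-Gal4 TRANS constructs, harvested 24 hours after dosing. The medium also held 6-alpha-fluorotestosterone (3 nM) and norgestrel (1.5 nM), and increases were fitted against DMSO.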

[8] = target: frog Thyroid hormone Receptor alpha (TRa), thra-a (gene 397942) (UniProt P15204); test: ATG_frTRa_XSP2: Attagene TRANS-FACTORIAL Multi-Species (XSP2) HepG2 Assay for frog Thyroid hormone Receptor alpha (TRa) (AID 2283839);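 on AC50: AC50 reflects induction of frog TRa-driven reporter mRNA above DMSO baseline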
Method: ATG_XSP2_multi-species_TRANS is a cell-based, multiplexed assay created by modifying the existing Attagene TRANS-FACTORIAL system to include a panel of nuclear receptors from some or all the following species: human (Homo sapiens), mouse (Mus musculus), frog (Xenopus laevis), zebrafish (Danio rerio), chicken (Gallus gallus), and turtle (Chrysemys picta). The ECOTOX-FACTORIAL format uses HepG2, a human liver cell line, with measurements taken at 24 hours after chemical dosing in a 24-well plate. Xsp2 included 3 nM 6-alpha-fluorotestosterone and 1.5 nM norgestrel to stimulate the androgen receptor.ATG_frTRa_XSP2 is one of 29 assay components measured or calculated from the ATG_XSP2_multi-species_TRANS assay. It is designed to make measurements of mRNA induction, a form of inducible reporter, as detected with fluorescence intensity signals by Reverse transcription polymerase chain reaction (RT-PCR) and Capillary electrophoresis technology.The assay endpoint ATG_frTRa_XSP2 was analyzed in the positive analysis fitting direction relative to DMSO as the negative control and baseline of activity. Using a type of inducible reporter, measures of mRNA for gain-of-signal activity can be used to understand the reporter gene at the transcription factor-level as they relate to the gene TR. Furthermore, this assay endpoint can be referred to as a primary readout, because this assay has produced multiple assay endpoints where this one serves a reporter gene function. To generalize the intended target to other relatable targets, this assay endpoint is annotated to the nuclear receptor intended target family, where the subfamily is non-steroidal.
Human liver HepG2 cells are transiently transfected with multiple reporter transcription units (MRTUs) in 6-well plates using FuGene 6 reagent (Roche; 3 ml FuGene/1 mg DNA). The MRTU constructs are regulated by a cis-regulating element (promoter). […] A major difference between the CIS and TRANS system is that in CIS activities of endogenous TFs are measured, whereas the TRANS assay evaluates changes in activities of exogenous, chimeric NR-Gal4 proteins. […] At the end of 24 hour incubation, total RNA was isolated using TriZol reagent (Invitrogen). The isolated RNA is then reverse-transcribed using oligo(dT) primer and Mo-MLV reverse transcriptase (Invitrogen) with DNAse I (Ambion) treatment for 30 min. […] The fragments were purified using Qiaquick PCR columns (Qiagen), analyzed on an ABI 3130xL genetic analyzer (Applied Biosystems) with peak positions identified by using a set of X-rhodamine (ROX)-labeled MapMarker1000 molecular weight standards (BioVentures). […]

[9] = target: human Thyroid hormone Receptor beta (TRb), THRB (gene 7068) (UniProt P10828); test: ATG_hTRb_XSP2: Attagene TRANS-FACTORIAL Multi-Species (XSP2) HepG2 Assay for human Thyroid hormone Receptor beta (TRb) (AID 2283840);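 further: actives raise reporter mRNA so potency reflects agonist-like gain of signal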
Outline: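 Activity of exogenous human TRb–Gal4 fusion measured by reporter mRNA from RT-PCR and capillary electrophoresis, 24 h after dosing transfected HepG2. 6-alpha-fluorotestosterone (3 nM) and norgestrel (1.5 nM) present. Gain-of-signal fit relative to DMSO.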

[10] = ATG_M_61_XSP2: Attagene TRANS-FACTORIAL Multi-Species (XSP2) HepG2 Assay for M61 Transcription Factor (Internal Marker) (AID 2283835; active means hit-call score of the fitted dose curve at least 0.9, where 1 is the maximum; inactive means score below 0.9;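 further: active means a rise in signal above the DMSO baseline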)
Method: ATG_XSP2_multi-species_TRANS is a cell-based, multiplexed assay created by modifying the existing Attagene TRANS-FACTORIAL system to include a panel of nuclear receptors from some or all the following species: human (Homo sapiens), mouse (Mus musculus), frog (Xenopus laevis), zebrafish (Danio rerio), chicken (Gallus gallus), and turtle (Chrysemys picta). The ECOTOX-FACTORIAL format uses HepG2, a human liver cell line, with measurements taken at 24 hours after chemical dosing in a 24-well plate. Xsp2 included 3 nM 6-alpha-fluorotestosterone and 1.5 nM norgestrel to stimulate the androgen receptor.ATG_M_61_XSP2 is one of 29 assay components measured or calculated from the ATG_XSP2_multi-species_TRANS assay. It is designed to make measurements of mRNA induction, a form of inducible reporter, as detected with fluorescence intensity signals by Reverse transcription polymerase chain reaction (RT-PCR) and Capillary electrophoresis technology.This assay endpoint, ATG_M_61_XSP2, was analyzed in the positive analysis fitting direction relative to DMSO as the negative control and baseline of activity. Using a type of inducible reporter, measures of mRNA for gain-of-signal activity can be used to understand the background control at the transcription factor-level as they relate to the gene. Furthermore, this assay endpoint can be referred to as a secondary readout, because this assay has produced multiple assay endpoints where this one serves a background control function. To generalize the intended target to other relatable targets, this assay endpoint is annotated to the background measurement intended target family, where the subfamily is internal marker.
Human liver HepG2 cells are transiently transfected with multiple reporter transcription units (MRTUs) in 6-well plates using FuGene 6 reagent (Roche; 3 ml FuGene/1 mg DNA). The MRTU constructs are regulated by a cis-regulating element (promoter). […] A major difference between the CIS and TRANS system is that in CIS activities of endogenous TFs are measured, whereas the TRANS assay evaluates changes in activities of exogenous, chimeric NR-Gal4 proteins. […] At the end of 24 hour incubation, total RNA was isolated using TriZol reagent (Invitrogen). The isolated RNA is then reverse-transcribed using oligo(dT) primer and Mo-MLV reverse transcriptase (Invitrogen) with DNAse I (Ambion) treatment for 30 min. The one-tenth of the produced cDNA was amplified by PCR using Taq DNA polymerase (Invitrogen) and two reporter sequence-specific primers. The PCR products were fluorescently labeled by primer extension with 6-arboxyfluorescein (6-FAM) 5'-labeled reporter sequence-specific primer (2 min at 95 C, 20 s at 68 C and 10 min at 72 C) and these products were digested with 5U of HpaI (New England Biolabs) for 2h at 37 C. The fragments were purified using Qiaquick PCR columns (Qiagen), analyzed on an ABI 3130xL genetic analyzer (Applied Biosystems) with peak positions identified by using a set of X-rhodamine (ROX)-labeled MapMarker1000 molecular weight standards (BioVentures). The raw capillary electrophoresis data was processed using Attagraph software (Attagene).

Measured: AC50

zebrafish Thyroid Hormone Receptor beta (TRb), thrb (gene 30607), sequence (Q9PVE4 whole entry, looked up): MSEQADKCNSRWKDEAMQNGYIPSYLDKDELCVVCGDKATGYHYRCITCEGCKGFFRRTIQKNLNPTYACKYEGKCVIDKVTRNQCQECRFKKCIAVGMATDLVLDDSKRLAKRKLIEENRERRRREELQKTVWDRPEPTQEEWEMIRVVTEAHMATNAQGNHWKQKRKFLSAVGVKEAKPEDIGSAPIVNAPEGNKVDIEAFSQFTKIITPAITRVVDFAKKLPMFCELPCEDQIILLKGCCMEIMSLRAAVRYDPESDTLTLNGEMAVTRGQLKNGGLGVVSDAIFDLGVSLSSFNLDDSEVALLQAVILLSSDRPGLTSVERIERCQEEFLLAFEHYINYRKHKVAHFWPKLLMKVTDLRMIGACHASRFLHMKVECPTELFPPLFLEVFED
zebrafish Thyroid Hormone Receptor alpha (TRa), thraa (gene 30670), sequence (Q98867 whole entry, looked up, the tested form may be a part): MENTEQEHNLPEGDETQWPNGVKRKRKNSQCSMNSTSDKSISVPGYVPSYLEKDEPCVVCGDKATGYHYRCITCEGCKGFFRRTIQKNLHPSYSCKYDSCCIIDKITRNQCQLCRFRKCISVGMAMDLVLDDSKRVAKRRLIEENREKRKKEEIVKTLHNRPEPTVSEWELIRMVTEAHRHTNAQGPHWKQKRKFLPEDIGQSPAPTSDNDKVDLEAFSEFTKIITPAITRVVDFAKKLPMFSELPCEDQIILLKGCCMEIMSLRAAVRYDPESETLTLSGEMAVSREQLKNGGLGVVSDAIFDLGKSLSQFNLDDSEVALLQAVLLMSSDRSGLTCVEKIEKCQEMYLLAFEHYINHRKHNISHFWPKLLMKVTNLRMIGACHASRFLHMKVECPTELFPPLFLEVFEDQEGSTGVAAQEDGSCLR
human Thyroid hormone Receptor beta (TRb), THRB (gene 7068), sequence (P10828 whole entry, looked up, the tested form may be a part): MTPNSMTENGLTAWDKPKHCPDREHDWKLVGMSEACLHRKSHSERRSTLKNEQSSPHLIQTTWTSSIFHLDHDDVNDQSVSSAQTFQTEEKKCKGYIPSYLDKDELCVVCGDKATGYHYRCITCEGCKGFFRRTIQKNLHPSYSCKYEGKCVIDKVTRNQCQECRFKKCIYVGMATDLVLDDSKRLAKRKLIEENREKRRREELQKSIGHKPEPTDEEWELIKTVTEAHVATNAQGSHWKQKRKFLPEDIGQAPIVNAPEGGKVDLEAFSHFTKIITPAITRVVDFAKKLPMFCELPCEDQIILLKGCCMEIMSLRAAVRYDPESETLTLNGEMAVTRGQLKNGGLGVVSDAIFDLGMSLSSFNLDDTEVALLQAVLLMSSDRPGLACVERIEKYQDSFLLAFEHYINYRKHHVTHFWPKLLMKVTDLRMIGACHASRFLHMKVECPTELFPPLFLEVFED
human Thyroid hormone Receptor alpha (TRa), THRA (gene 7067), sequence (P10827 whole entry, looked up, the tested form may be a part): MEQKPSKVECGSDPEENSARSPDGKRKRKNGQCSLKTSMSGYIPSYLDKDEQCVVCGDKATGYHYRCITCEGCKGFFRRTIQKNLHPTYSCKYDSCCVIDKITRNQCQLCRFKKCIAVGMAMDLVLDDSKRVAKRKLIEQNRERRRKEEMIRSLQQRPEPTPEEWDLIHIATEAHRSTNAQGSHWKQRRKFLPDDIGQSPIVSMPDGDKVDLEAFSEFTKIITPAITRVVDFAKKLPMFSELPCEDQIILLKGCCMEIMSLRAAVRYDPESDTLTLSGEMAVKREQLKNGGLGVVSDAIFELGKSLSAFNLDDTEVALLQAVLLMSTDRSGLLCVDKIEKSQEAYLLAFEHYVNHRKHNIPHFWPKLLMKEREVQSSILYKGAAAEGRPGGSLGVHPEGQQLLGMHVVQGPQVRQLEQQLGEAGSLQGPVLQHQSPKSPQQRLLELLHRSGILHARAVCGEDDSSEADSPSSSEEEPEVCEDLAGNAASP
frog Thyroid hormone Receptor alpha (TRa), thra-a (gene 397942), sequence (P15204 whole entry, looked up): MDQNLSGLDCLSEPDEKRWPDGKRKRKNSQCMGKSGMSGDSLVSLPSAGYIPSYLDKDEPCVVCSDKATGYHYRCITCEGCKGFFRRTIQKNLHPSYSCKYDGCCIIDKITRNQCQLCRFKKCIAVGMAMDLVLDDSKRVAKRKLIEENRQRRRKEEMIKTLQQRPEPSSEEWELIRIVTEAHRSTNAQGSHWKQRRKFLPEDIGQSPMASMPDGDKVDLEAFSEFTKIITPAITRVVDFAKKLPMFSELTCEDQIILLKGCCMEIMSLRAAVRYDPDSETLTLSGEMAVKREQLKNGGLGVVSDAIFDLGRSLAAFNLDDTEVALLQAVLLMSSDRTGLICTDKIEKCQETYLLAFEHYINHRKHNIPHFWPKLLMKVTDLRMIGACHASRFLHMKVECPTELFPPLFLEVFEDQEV
Nuclear receptor subfamily 1 group I member 2 (Mus musculus), sequence (O54915 whole entry, looked up, the tested form may be a part): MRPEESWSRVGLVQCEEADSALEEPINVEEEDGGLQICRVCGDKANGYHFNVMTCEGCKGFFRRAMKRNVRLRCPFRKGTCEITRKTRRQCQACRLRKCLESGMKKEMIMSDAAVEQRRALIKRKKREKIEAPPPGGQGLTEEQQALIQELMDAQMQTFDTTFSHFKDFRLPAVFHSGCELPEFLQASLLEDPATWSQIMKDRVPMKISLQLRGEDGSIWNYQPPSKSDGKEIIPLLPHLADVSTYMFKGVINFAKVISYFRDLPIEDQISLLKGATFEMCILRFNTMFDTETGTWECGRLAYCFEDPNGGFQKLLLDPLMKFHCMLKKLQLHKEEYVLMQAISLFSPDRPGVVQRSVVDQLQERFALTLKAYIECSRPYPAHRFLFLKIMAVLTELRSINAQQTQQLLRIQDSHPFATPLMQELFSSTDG

O=c1cc(-c2ccc(O)cc2)oc2cc(O)cc(O)c12
inactive: [2] | [3] | [4] | [5] | [6] | [7] | [9]
active: [1] 26.9 µM | [4] 26.7 µM | [7] 6.26 µM | [8] 39.2 µM and 44.6 µM | [9] 7.81 µM

C#C[C@]1(O)CC[C@H]2[C@@H]3CCc4cc(O)ccc4[C@H]3CC[C@@]21C
inactive: [2] | [4] | [10] | [5]
active: [9] 0.0262 µM

CC/C(=C(\c1ccccc1)c1ccc(OCCN(C)C)cc1)c1ccccc1
not listed: [4] | [6] | [7]
inactive: all other assays above

CCCCCC(=O)O[C@]1(C(C)=O)CC[C@H]2[C@@H]3CCC4=CC(=O)CC[C@]4(C)[C@H]3CC[C@@]21C
active: [3] 132 µM
not listed: [4] | [7] | [8]
inactive: all other assays above

CCCCCCCCOC(=O)c1ccc(O)cc1
active: [6] 41.3 µM
inactive: all other assays above

CC(C)(C)c1ccc(S)cc1
not listed: [3] | [9]
inactive: all other assays above
